Compounds with a hit are over-represented: about 2.5% of the library has one in this group of screens.
GAA850 FXN act: increases GAA850 frataxin promoter reporter activity; HEK293 lucGAA850 FXN promoter luciferase reporter, 24 h; percent of 10 µM SAHA response; activation, % at 6 µM; 0.56% of 360,000 active;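 active = activation above the average of all compounds screened plus 3 SD, cutoff fixed separately per campaign, cut at about 7.5% in these data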
PAX8 inh HTS: inhibitors of PAX8 transcriptional activity in RMG-I cells; inhibition, % at 12.6 µM; 1.2% of 360,000 active; AID 652154; RMG-I TPO-luciferase reporter, SteadyGlo, 24 h;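 active = mean replicate inhibition at least 60% with every replicate also reaching 60%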;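 also: luciferase light reporting Pax8 driven TPO promoter activity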
F508del corr: correctors of CFTR F508del function in bronchial epithelial cells; AID 720511; CFBE cells, YFP halide quenching; stimulated with forskolin plus potentiator P3; % fluorescence drop versus neutral controls; activity (quench increase), % at 7.58 µM; 0.36% of 350,000 active;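 active = mean added fluorescence quench of at least 8% versus neutral control, with both replicates also reaching 8%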;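 also: cells transiently co-express mutant CFTR-F508del with the halide-sensitive YFP; corrector assay measuring rescue of mutant channel to the surface after 24 h compound exposure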
HIV Env fusion: inhibitors of HIV Env-mediated cell fusion; HeLa-JRFL Env/CEM21 cell fusion, luciferase; 1.1% of 360,000 active; inhibition, % at 12.3 µM;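 active = mean replicate inhibition score of at least 50 and every replicate individually at or above 50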
EWS-Fli inh: blocks EWS/Fli oncoprotein-driven transcription. A673 NR0B1-luciferase reporter, viability-normalised. inhibition, % at 12.6 µM. 0.67% of 350,000 active;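 active = mean inhibition of at least 50% after viability correction, with every replicate also passing that limit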;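 also: firefly luciferase signal divided by Alamar Blue viability fluorescence both relative to DMSO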
A number is an active result; i = inactive; nt = no result shown; [ ] = remark or other dose.

SMILES	GAA850 FXN act	PAX8 inh HTS	F508del corr	HIV Env fusion	EWS-Fli inh
CCOc1ccc(C(CN2CCOCC2)C(C)=O)cc1OC (stereo not drawn)	nt	101.8	i	i	i
COc1cccc(NC(=O)N(C)C[C@@H]2OCc3ccccc3-c3c(n(C)c4ccccc34)C(=O)N([C@@H](C)CO)C[C@@H]2C)c1	nt	i	i	57[16.7 µM]	i
CC1(NC(=O)CC(c2ccccc2)(c2ccccc2)c2ccccc2)CCN(CCCc2ccccc2)C1=O (stereo not drawn)	i	66	i	i	i
C[C@H]1Cn2cnc(C(=O)N3CCN(C(=O)OC(C)(C)C)CC3)c2C(=O)N1	nt	i	i	i	i
Nc1ccc(O)c(-c2nc3ccccc3s2)c1	i	i	nt	i	nt
Cc1cccc(CN2CCSCCS2(=O)=O)c1	nt	i	i	61.1	i
Cc1nn(Cc2c(F)c(F)c(F)c(F)c2F)c(C)c1NC(=O)c1ccc(COc2ccccc2Cl)cc1	i	nt	nt	i	nt
C[C@H](CO)N1C[C@H](C)[C@@H](CN(C)Cc2ccc(C(=O)Nc3ccccc3N)cc2)Oc2ccc(NC(=O)CCN3CCOCC3)cc2C1=O	nt	i	i	nt	nt
COC(=O)C1(C)CCCC2(C)C3CCC(C(C)C)C(CO)C3C(CO)CC12 (stereo not drawn)	i	i	8.0	i	i
Cc1cc(Br)cn2c(Cc3ccsc3)c(-c3ccc(F)cc3)nc12	nt	i	8.1	i	i
O=C(C[C@@H]1CC[C@H]2[C@@H](COC[C@@H](O)CN2C(=O)c2ccncc2)O1)Nc1ccc(-c2ccccc2)cc1	nt	i	i	nt	i
Cc1noc(C)c1NC(=O)N(C)C[C@H]1Oc2ccc(NC(=O)Cc3ccccc3)cc2CC(=O)N([C@@H](C)CO)C[C@@H]1C	nt	i	i	i	i
C[C@H](O)C#Cc1ccc([C@@H]2[C@@H](CO)N3CCCCN(S(=O)(=O)c4ccccc4)C[C@H]23)cc1	nt	76	i	nt	i
C[C@H](CO)N1C[C@H](C)[C@H](CN(C)C(=O)c2ccccc2)OCCCC[C@H](C)Oc2ccc(NC(=O)Nc3ccc(C(F)(F)F)cc3)cc2C1=O	nt	104	i	i	i
CCOc1ccc(OCc2cccc(C(=O)O)c2)cc1	i	nt	i	nt	88
Cc1ccccc1[C@H](NC1c2ccccc2C=Cc2ccccc21)P(=O)(c1ccccc1)c1ccccc1	nt	i	i	86.2	i
Cc1ccc(S(=O)(=O)N[C@@H]2CC[C@@H](CCNC(=O)CN3CCOCC3)O[C@H]2CO)cc1	nt	i	i	i	i
COc1cc(C2C(C#N)=C(N)Oc3c2ccc2ccccc32)ccc1OCC(=O)Nc1ccccc1C (stereo not drawn)	i	i	nt	i	nt
C[C@@H]1CN([C@@H](C)CO)C(=O)c2cccc(NC(=O)NC3CCCCC3)c2O[C@@H]1CN(C)Cc1ccc(Cl)c(Cl)c1	nt	nt	9.3	i	i
CCCCCCCCCCCCCCCC[n+]1ccccc1	i	95	i	i	60
CCC1C/C(=C\c2cc(OC)c(OC)cc2OC)C(=O)/C(=C/c2cc(OC)c(OC)cc2OC)C1 (stereo not drawn)	i	nt	nt	nt	nt
CC(C)NC(=S)N(C)C1(c2ccccc2Cl)CCCCC1=O (stereo not drawn)	i	i	nt	i	nt
C[C@@H]1CCCCO[C@@H](CN(C)Cc2ccc(Cl)c(Cl)c2)[C@@H](C)CN([C@H](C)CO)C(=O)c2cc(NC(=O)c3ccccc3)ccc2O1	nt	i	i	i	i
COc1ccc(S(=O)(=O)Nc2ccc3c(c2)C(=O)N([C@H](C)CO)C[C@H](C)[C@@H](CN(C)Cc2ccc(C(F)(F)F)cc2)OCCCC[C@H](C)O3)cc1	nt	104	i	i	i
CO[C@H]1CN(C)C(=O)c2ccc(NC(=O)c3ccc(F)cc3)cc2OC[C@@H](C)N(C(=O)CN(C)C)C[C@@H]1C	nt	nt	i	nt	i
O=C(CCl)N1CCN(S(=O)(=O)c2ccc3ccccc3c2)CC1	i	i	i	i	60
CO[C@H]1CN(C)C(=O)c2cc(NC(=O)c3cc(C)on3)ccc2OC[C@H](C)N(C(=O)C2CC2)C[C@@H]1C	nt	nt	i	nt	i
Cc1ccc(S(=O)(=O)Nc2ccc3c(c2)C(=O)N([C@@H](C)CO)C[C@H](C)[C@@H](CN(C)Cc2ccc(C(F)(F)F)cc2)OCCCC[C@H](C)O3)cc1	nt	79.8	i	i	i
C[C@H]1CN([C@@H](C)CO)C(=O)c2c(c3ccccc3n2C)-c2ccccc2CO[C@H]1CN(C)C(=O)Nc1cccc(F)c1	nt	i	i	88	i
